Results as given in PubChem BioAssay (NCI).
About 83,000 compounds went through this panel and 20% of them were active in at least one assay; those are over-represented in the sample as a whole.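 Each cell line was grown in a 96-well plate and treated with one concentration of compound for 48 hours. Values below 10 were considered active.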 Activity calls are given as the source filed them.

Tests used:
Experiment in all cases: NCI-60 one-dose screen, 48 h (100 = growth as untreated, 0 = no growth, -100 = all killed)
Details in all cases: 10 µM unless noted
DU-145 prostate = tested on: DU-145 prostate
K-562 leukemia = tested on: K-562 leukemia
MALME-3M melanoma = tested on: MALME-3M melanoma
MDA-MB-231 breast = tested on: MDA-MB-231 breast
RXF 393 renal = tested on: RXF 393 renal
SF-268 CNS = tested on: SF-268 CNS
SF-295 CNS = tested on: SF-295 CNS
SF-539 CNS = tested on: SF-539 CNS
UACC-257 melanoma = tested on: UACC-257 melanoma
M14 melanoma = tested on: M14 melanoma
HCT-15 colon = tested on: HCT-15 colon
HT29 colon = tested on: HT29 colon
SNB-75 CNS = tested on: SNB-75 CNS
SNB-19 CNS = tested on: SNB-19 CNS
U251 CNS = tested on: U251 CNS
PC-3 prostate = tested on: PC-3 prostate
SK-MEL-5 melanoma = tested on: SK-MEL-5 melanoma
UACC-62 melanoma = tested on: UACC-62 melanoma
LOX IMVI melanoma = tested on: LOX IMVI melanoma
SK-MEL-28 melanoma = tested on: SK-MEL-28 melanoma

Measured: growth

COc1cc(C2CC(c3cccc(Nc4ccnc5cc(Cl)ccc45)c3)=NN2c2ccccc2)cc(OC)c1OC (stereo not given)
inactive: DU-145 prostate 68.9% | K-562 leukemia 14% | MALME-3M melanoma 64.3% | MDA-MB-231 breast 77.7% | RXF 393 renal 93.1% | SF-268 CNS 63.2% | SF-295 CNS 31.5% | SF-539 CNS 80.7% | UACC-257 melanoma 80.1% | M14 melanoma 34.7% | HCT-15 colon 67.1% | HT29 colon 59.7% | SNB-75 CNS 79.2% | SNB-19 CNS 90.9% | U251 CNS 78.8% | PC-3 prostate 55.2% | SK-MEL-5 melanoma 62.1% | LOX IMVI melanoma 46.1% | SK-MEL-28 melanoma 67.2%
active: UACC-62 melanoma 9.18%

Cc1ccccc1N1C(c2ccccc2)=NNC12C=CC(=O)c1c(O)cccc12 (stereo not given)
active: SK-MEL-5 melanoma -26.3% | LOX IMVI melanoma 7.11%
inactive: DU-145 prostate 94.9% | K-562 leukemia 63.3% | MALME-3M melanoma 75.1% | MDA-MB-231 breast 73.5% | RXF 393 renal 115% | SF-268 CNS 76.7% | SF-295 CNS 54.5% | SF-539 CNS 76.2% | UACC-257 melanoma 45.3% | M14 melanoma 75.5% | HCT-15 colon 29.5% | HT29 colon 91.7% | SNB-75 CNS 81.7% | SNB-19 CNS 60.8% | U251 CNS 34.9% | PC-3 prostate 46.7% | UACC-62 melanoma 12% | SK-MEL-28 melanoma 102%

CC(C)(C)CC(C)(C)NCc1cc(C(C)(C)C)cc(CNC(C)(C)CC(C)(C)C)c1O
inactive: DU-145 prostate 66.6% | MALME-3M melanoma 51% | MDA-MB-231 breast 23.3% | RXF 393 renal 76.2% | SF-268 CNS 85.2% | SF-295 CNS 57.7% | SF-539 CNS 83.8% | UACC-257 melanoma 75.3% | M14 melanoma 70.1% | HCT-15 colon 56.8% | HT29 colon 11.1% | SNB-75 CNS 60.8% | SNB-19 CNS 77.2% | U251 CNS 49.7% | PC-3 prostate 47.9% | SK-MEL-5 melanoma 36.8% | UACC-62 melanoma 82.9% | LOX IMVI melanoma 45.6% | SK-MEL-28 melanoma 80.5%
active: K-562 leukemia 3.08%

O=C(N=Nc1c(Cl)c(O)c2ccccc2c1O)C(=O)Nc1cccc(C(F)(F)F)c1
active: DU-145 prostate -38.7%
inactive: K-562 leukemia 57.6% | MALME-3M melanoma 10.7% | MDA-MB-231 breast 56.6% | RXF 393 renal 81.5% | SF-268 CNS 68.2% | SF-295 CNS 41.1% | SF-539 CNS 102% | UACC-257 melanoma 100% | M14 melanoma 32.8% | HCT-15 colon 68.9% | HT29 colon 73.6% | SNB-75 CNS 31.3% | SNB-19 CNS 92.6% | U251 CNS 74.6% | PC-3 prostate 58.2% | SK-MEL-5 melanoma 72.4% | UACC-62 melanoma 83.2% | LOX IMVI melanoma 14.7% | SK-MEL-28 melanoma 101%

COc1ccc(-c2nsc3c2NC(=O)CC3c2cccc(F)c2)cc1 (stereo not given)
inactive: DU-145 prostate 53.7% | K-562 leukemia 13.9% | MALME-3M melanoma 42.7% | MDA-MB-231 breast 44.7% | RXF 393 renal 50.9% | SF-268 CNS 62% | SF-295 CNS 61.5% | SF-539 CNS 54.7% | UACC-257 melanoma 65.7% | M14 melanoma 32.6% | HCT-15 colon 23% | HT29 colon 10.4% | SNB-75 CNS 68.5% | SNB-19 CNS 82.7% | U251 CNS 45.6% | PC-3 prostate 49.4% | SK-MEL-5 melanoma 32.5% | UACC-62 melanoma 48.5% | LOX IMVI melanoma 50.9% | SK-MEL-28 melanoma 65.4%

CC(=O)Nc1nonc1-c1nc2ccccc2n1Cc1ccc(C(C)(C)C)cc1
inactive: DU-145 prostate 79.9% | K-562 leukemia 30.2% | MALME-3M melanoma 90.5% | MDA-MB-231 breast 92.8% | RXF 393 renal 65.8% | SF-268 CNS 67.2% | SF-295 CNS 79.6% | SF-539 CNS 89% | UACC-257 melanoma 92% | M14 melanoma 92% | HCT-15 colon 90.4% | HT29 colon 74.1% | SNB-75 CNS 50.2% | SNB-19 CNS 80.1% | U251 CNS 75.7% | PC-3 prostate 28.6% | SK-MEL-5 melanoma 79.9% | UACC-62 melanoma 81.6% | LOX IMVI melanoma 63% | SK-MEL-28 melanoma 101%

CCCCc1n(Cc2ccc3ccccc3n2)cc[n+]1Cc1ccc2ccccc2n1
inactive: DU-145 prostate 40.8% | RXF 393 renal 20.8% | SF-268 CNS 19.9% | SF-295 CNS 25.2% | SF-539 CNS 16.3% | M14 melanoma 17.1% | HCT-15 colon 87.8% | SNB-75 CNS 17.5% | SNB-19 CNS 10.4% | U251 CNS 11.6% | PC-3 prostate 16.2% | SK-MEL-28 melanoma 16.1%
active: K-562 leukemia 6.71% | MALME-3M melanoma -2.99% | MDA-MB-231 breast 9.88% | UACC-257 melanoma -11.9% | HT29 colon 5.9% | SK-MEL-5 melanoma -76.3% | UACC-62 melanoma -6.58% | LOX IMVI melanoma -22.2%

O=C1CC2(O)CSc3nc(=O)cc(n32)N1 (stereo not given)
inactive: DU-145 prostate 115% | K-562 leukemia 111% | MALME-3M melanoma 99.8% | MDA-MB-231 breast 100% | RXF 393 renal 110% | SF-268 CNS 112% | SF-295 CNS 88.8% | SF-539 CNS 104% | UACC-257 melanoma 99.2% | M14 melanoma 101% | HCT-15 colon 96.5% | HT29 colon 103% | SNB-75 CNS 98.4% | SNB-19 CNS 91.6% | U251 CNS 97.2% | PC-3 prostate 93.9% | SK-MEL-5 melanoma 99.5% | UACC-62 melanoma 102% | LOX IMVI melanoma 103% | SK-MEL-28 melanoma 104%

NC(N)=N/N=C/c1ccccc1
inactive: DU-145 prostate 105% | K-562 leukemia 96.1% | MALME-3M melanoma 102% | MDA-MB-231 breast 92.9% | RXF 393 renal 101% | SF-268 CNS 103% | SF-295 CNS 88.3% | SF-539 CNS 98% | UACC-257 melanoma 93.9% | M14 melanoma 103% | HCT-15 colon 93.1% | HT29 colon 99.8% | SNB-75 CNS 88.6% | SNB-19 CNS 92.5% | U251 CNS 97.5% | PC-3 prostate 94.1% | SK-MEL-5 melanoma 102% | UACC-62 melanoma 101% | LOX IMVI melanoma 100% | SK-MEL-28 melanoma 100%

CC(C)NCCCCCNc1cc(O)cc2cccnc12
inactive: DU-145 prostate 93.2% | K-562 leukemia 67.6% | MALME-3M melanoma 23.8% | MDA-MB-231 breast 26.6% | RXF 393 renal 74.7% | SF-268 CNS 89.2% | SF-295 CNS 77.4% | SF-539 CNS 71.5% | UACC-257 melanoma 111% | M14 melanoma 88.2% | HCT-15 colon 94.6% | HT29 colon 54.2% | SNB-75 CNS 56.4% | SNB-19 CNS 107% | U251 CNS 101% | PC-3 prostate 92.4% | SK-MEL-5 melanoma 88.2% | UACC-62 melanoma 94.5% | LOX IMVI melanoma 72.2% | SK-MEL-28 melanoma 91.6%
